# From PubChem
# The list is not random: actives were taken first. Their share in the collection is about 6.1%.
# D1 potentiator – enhances dopamine response at the human D1 receptor | HEK293 TREx D1 cells, calcium flux, dopamine EC20 potentiation | AID 504651 | potentiation, % at 10 µM | 360,000 compounds, 0.036% hits | P21728; in the data active = potentiation above about 30%
# DRD3 antagonist – antagonists of human D3 dopamine receptor. P35462. D3R cells, DiscoveRx beta-arrestin luminescence, antagonist mode; active compounds read low. max response, negative = inhibition, %. 360,000 compounds, 2.5% hits. AID 652054; in the data active = max response below about -50%; inconclusive = no clear call, values can overlap the other calls
# Target sequence (P35462 whole entry, looked up): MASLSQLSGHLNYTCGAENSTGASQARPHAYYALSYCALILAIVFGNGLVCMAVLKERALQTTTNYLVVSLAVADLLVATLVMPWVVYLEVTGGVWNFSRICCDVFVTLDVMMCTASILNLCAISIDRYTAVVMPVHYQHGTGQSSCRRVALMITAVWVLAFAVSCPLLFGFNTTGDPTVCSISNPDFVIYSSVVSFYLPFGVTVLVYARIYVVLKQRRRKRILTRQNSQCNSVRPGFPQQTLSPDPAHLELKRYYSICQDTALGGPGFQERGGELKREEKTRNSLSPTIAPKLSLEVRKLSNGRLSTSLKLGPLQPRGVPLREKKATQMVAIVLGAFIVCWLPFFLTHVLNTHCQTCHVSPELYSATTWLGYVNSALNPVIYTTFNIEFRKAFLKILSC
#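 Cells plated overnight at 1500 cells/well, then exposed to library compounds with dopamine controls for 90 minutes at 37 degrees C. DiscoveRx reagent added for 30–60 minutes at room temperature; luminescence read, quantitative HTS format.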
# ERG-DNA inh – ERG Ets/DNA interaction inhibition | 370,000 compounds, 0.028% hits | P11308 | fluorescence polarization, His-ERG Ets domain / labelled DNA | AID 624246 | Potency, µM (titrated, usually from 76.9 µM), actives largely listed as inhibitors; active = well fitted inhibition curve with a large enough effect in the polarisation, with a control signal flat; inconclusive = small, poorly fitted or top-dose-only effect, or effect the other way, or a change in a side signal; inactive = no such curve, though single readings can be large or run the other way; the % refers to the polarisation;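 also: polarization taken with two DNA probes labelled with fluorescein and Texas red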
#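 His-tagged ERG Ets domain (1 uM in the protein solution; 300mM KCl, 50mM Tris-HCl, 1mM EDTA, 1mM DTT, pH 7.5) received compound, then a probe mix of 5 nM fluorescein-DNA and 100nM Texas-615-DNA. Fluorescence polarization was read for both dyes.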
# DRD3 agonist – D3 dopamine receptor (human) agonism; P35462; D3R DiscoveRx beta-arrestin cells, luminescence, 90 min; max activation, %; 410,000 compounds, 0.58% hits; AID 652048; in the data active = max activation above about 30%
#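 Agonist-mode cell screen: cells plated at 1500/well and incubated overnight at 37 °C, then exposed to library compounds for 90 min at 37 °C. Detection reagent was added for 30–60 min at room temperature, and luminescence was read.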
# D1 antagonist – human D1 dopamine receptor antagonism | P21728 | HEK293 TREx D1 cells, calcium flux, dopamine EC80; active compounds read low | activity change, negative = inhibition, % at 10 µM | 360,000 compounds, 3.2% hits | AID 504652; in the data active = activity change below about -30%
#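 Calcium flux readout: force-coupled, inducible Hek293 Trex D1 line, cells induced overnight at 30 C with tetracycline, dye-loaded 30–90 min at RT. Antagonism scored against EC80 dopamine challenge given 180 s after compound.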
# D1 ag – activates the human D1 dopamine receptor. HEK293 T-REx D1 cells, calcium flux, agonist mode. activation, % at 2 µM. P21728. AID 504660. 360,000 compounds, 1% hits; in the data active = activation above about 30%
#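 Tetracycline-induced HEK293 TREx D1 cells, force-coupled to calcium signalling, were dye-loaded with a no-wash calcium kit. Compound was pin-added after a 10 s baseline. Fluorescence was read kinetically at 1 cycle/s for 180 s, with calcium rises flagged as agonism.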
# Numbers stand for hits; i = inactive; ? = inconclusive; nt = not tested or not shown.
SMILES,D1 potentiator,DRD3 antagonist,ERG-DNA inh,DRD3 agonist,D1 antagonist,D1 ag
Cc1cc(NC(=O)c2cnn(-c3ccccc3)c2-n2cccc2)ccc1Br,i,nt,i,i,i,i
CS(=O)(=O)N1CCC(C(=O)Nc2ccc(F)cc2)CC1,i,i,i,i,i,i
COc1ccc(CNCCC(c2ccc(F)cc2)c2ccc(OC)cc2)cc1 (stereo unspecified),i,i,i,i,i,34.2
COc1ccc(Cl)cc1Cn1c(C)c(C(=O)NCc2ccc(C#N)cc2)sc1=O,nt,-50,nt,i,nt,nt
Cc1nc2ccc(S(=O)(=O)N(C)CC(=O)Nc3ccc(C(C)C)cc3)cc2s1,i,nt,i,i,i,i
CC(=O)c1ccc(NC(=O)C2CCCN(C(=O)c3ccc(Cl)cc3)C2)cc1 (stereo unspecified),i,i,i,i,i,i
CCOC(=O)Nc1nnc(/C=C/c2ccc(OC)cc2)s1,i,-56,i,i,i,i
Cc1cccc(C)c1NC(=O)CN1CCN(CCCC(c2ccc(F)cc2)c2ccc(F)cc2)CC1,i,-79,i,i,-53,i
Cn1ccnc1SCC(=O)Nc1cccc(S(=O)(=O)N2CCCCCC2)c1,i,i,i,i,i,31
O=C(COc1ccccc1)NC1CCN(Cc2ccccc2)CC1,i,?,i,i,i,i
COC(=O)c1ccccc1N1C(=O)C2C(C1=O)[C@H]1C=C[C@@H]2C1 (stereo partly specified),i,i,i,i,i,i
O=C(c1ccc(S(=O)(=O)N2CCC(c3nc4ccccc4[nH]3)CC2)cc1)N1CCOCC1,i,i,i,i,-89.0,i
CC(=O)c1cc(C#N)c(N2CCN(c3ccccc3)CC2)nc1C,i,i,i,i,-43,i
COc1ccc(COc2ccccc2C(=O)NCc2ccccc2)cc1F,i,i,i,i,-37,i
COc1ccc(-n2c(=O)c3c4c(sc3n(CC(=O)N3CCCCC3C)c2=O)CCC4)c(OC)c1 (stereo unspecified),i,nt,i,i,-71,i
CC1CCN(CCOCCOc2ccc(Br)cc2Cl)CC1,i,-75,i,i,-33,i
CCOC(=O)c1c(C)oc2c(Cl)cc(NS(=O)(=O)c3ccc(Cl)c(C)c3)cc12,i,nt,i,i,-31,i
Cc1cc(C)c2[nH]c(=O)c(CN(Cc3cccs3)C(=S)NCC3CCCO3)cc2c1 (stereo unspecified),i,i,i,i,-31,i
Cc1cccc(OCCCCNCc2ccccc2)c1,i,?,i,i,i,i
Cc1cc(NC(=O)COc2ccc3c(C)c(C)c(=O)oc3c2)no1,nt,i,nt,i,nt,nt
CCc1ccc(OCC(=O)N2CCN(c3ccccc3F)CC2)cc1,i,i,i,i,i,i
Cc1c(C(=O)NCc2ccccc2C(F)(F)F)sc(=O)n1Cc1cccc(C(F)(F)F)c1,nt,-55,nt,i,nt,nt
COc1ccccc1CNC(=O)C1(C)CCN1Cc1ccc(OC(F)(F)F)cc1 (stereo unspecified),nt,i,nt,i,nt,nt
OC(CNCC1COc2ccccc2O1)COc1ccccc1F (stereo unspecified),i,-78,i,i,i,i
O=c1ccc2ccccc2c2ccccc12,nt,-79,nt,i,nt,nt
SMILES,D1 potentiator,DRD3 antagonist,ERG-DNA inh,DRD3 agonist,D1 antagonist,D1 ag
O=C(/C=C/c1ccc(Cl)cc1)NCc1ccncc1,i,i,i,i,i,i
C/C(=N\NC(=O)c1nnn(-c2nonc2N)c1CN(C)c1ccccc1)c1cccc(O)c1,i,i,i,i,-39,i
CCCS(=O)(=O)c1nc(S(=O)(=O)c2ccc(C)cc2)c(NCCCN2CCOCC2)s1,i,i,i,i,-32,i
CCOC(=O)c1ccccc1NC(=O)c1nc2nccc(C)n2n1,i,i,i,i,nt,i
CSc1cccc(CN2CCN(Cc3ccc(F)c(F)c3)C(CCO)C2)c1 (stereo unspecified),i,-63,i,i,i,i
O=S(=O)(CCSc1nc2ccccc2o1)c1nc2ccccc2s1,i,-61.8,i,i,i,i
O=C(CCN1CCN(C(=O)c2ccco2)CC1)Nc1ccc(F)cc1,i,i,i,i,i,i
CN1CCN(S(=O)(=O)c2cc([N+](=O)[O-])ccc2N/N=C/c2ccc(Cl)cc2)CC1,i,i,i,i,i,i
Cc1noc(C)c1CSc1ccc(Br)cc1,i,i,nt,i,-33,i
FC(F)(F)c1cccc(NC(=S)NCC2COc3ccccc3O2)c1 (stereo unspecified),i,i,i,i,-35,i
Cc1ccc(-n2c(=O)c3ccc(C(=O)NCc4ccco4)cc3n(Cc3ccccc3Cl)c2=O)cc1,i,nt,i,i,i,i
O=C(OCCN1C(=O)c2cccc3c(N4CCOCC4)ccc(c23)C1=O)c1ccc(Cl)cc1,i,i,i,i,i,93
COc1ccc(OC)c(S(=O)(=O)N2CCC(C(=O)N3CCN(Cc4ccccc4)CC3)CC2)c1,i,?,i,i,i,i
O=C(CCCC(=O)NN=Cc1ccccc1Cl)NN=Cc1ccccc1Cl,nt,i,nt,i,nt,nt
CC(C)(C)n1nnnc1C(c1ccccc1)N1CCN(c2c(Cl)cncc2Cl)CC1 (stereo unspecified),nt,i,nt,i,nt,nt
CC(C)(Oc1ccc(Cl)cc1)C(=O)NC1CCN(Cc2ccccc2)CC1,i,-82,i,i,-51,i
Cc1nc(N)sc1C(=O)NN,i,i,i,i,i,i
O=C(Cn1c(=O)n(CC2CCCO2)c(=O)c2ccccc21)Nc1cccc(Cl)c1 (stereo unspecified),i,nt,i,i,i,i
Cc1ccc(C(=O)OCCOc2cccc(Cl)c2)cc1S(=O)(=O)N1CCOCC1,i,i,i,i,i,31
CCOc1c(CC2C(=O)Nc3ccc(Br)cc32)cccc1OC (stereo unspecified),i,nt,i,i,-41,69
CNC(=O)/C(C#N)=C/c1cn(CC(=O)NCc2ccco2)c2ccccc12,i,i,i,i,i,i
O=C(CCCc1c[nH]c2ccccc12)N1CCN(c2ccc(N3CCOCC3)nn2)CC1,i,i,i,i,i,i
CC(C)/C=N/Nc1nc(-c2ccc(Br)cc2)cs1,i,i,i,i,-46,i
CC(C)c1nnc(N2C(=O)C(O)=C(C(=O)c3cccs3)C2c2ccccc2)s1 (stereo unspecified),i,i,i,i,nt,270
COc1ccccc1CNC(=O)c1cn(C)c2ccc(S(=O)(=O)N3CCCCC3)cc2c1=O,i,nt,nt,nt,i,i
Cc1ccc(S(=O)(=O)N2[C@@H](Cc3ccccc3)CO[C@H]2CC(=O)c2cccs2)cc1,nt,i,nt,i,nt,nt
Cc1nc2ccc(NC(=O)c3sccc3C)cc2s1,i,?,i,i,-39,i
